Source: PubChem BioAssay AID624255 (Broad Institute, 2012)
Hit rate of the full screen: of about 77,000 compounds, about 4,600 (6%) were called active. Not shown: some 1% with an inconclusive outcome. The list comes from a sample in which actives are over-represented; it also holds similar structures and randomly drawn compounds. Values without a mark were called inactive.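 Rule for the calls: active = mean inhibition above about 93%, with at least 55% of replicates each passing it (limit read from the data, passing the limit was not always enough); inconclusive = only one of those two conditions holds; inactive = neither condition holds.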

Experiment: T. cruzi intracellular proliferation inhibitors, primary screen, cell-based, beta-gal Tulahuen parasites, NIH3T3 host, luminescence (AID 624255)
Settings: T. cruzi beta-gal in NIH3T3, GalScreen luminescence, 90 h; at 8.34 µM; stronger effect = higher value

Row | SMILES | inhibition
1 | CCC(=O)Nc1ccc2c(c1)C(=O)N(C)[C@@H]1CC[C@@H](CC(=O)N[C@@H](C)c3ccccc3)O[C@@H]1CO2 | 29.7%
2 | CO[C@@H]1CN(C)C(=O)c2ccc(NC(=O)c3ccc(F)cc3)cc2OC[C@H](C)NC[C@@H]1C | -9.72%
3 | COCC(=O)Nc1ccc2c(c1)[C@H]1C[C@H](CC(=O)NCc3ccc(OC)cc3)O[C@@H](CO)[C@H]1O2 | 4.09%
4 | COc1ccc(NC(=O)Nc2ccc3c(c2)C(=O)N([C@@H](C)CO)C[C@@H](C)[C@H](CN(C)C(=O)NC(C)C)OCCCC[C@H](C)O3)cc1 | 19.2%
5 | CCC(=O)N1CC[C@@H]2[C@@H](CO)N(C)c3ccc(-c4cccc(OC)c4)cc3[C@@H]21 | 104% (active)
6 | C/C=C/c1ccc([C@H]2[C@@H](C#N)N(C(=O)CN3CCOCC3)[C@@H]2CO)cc1 | 80.8%
7 | Cc1cccc(S(=O)(=O)N2C[C@@H](O)COC[C@H]3O[C@H](CC(=O)Nc4ccc(-c5ccccc5)cc4)CC[C@@H]32)c1 | 94.5%
8 | C[C@H](CO)N1C[C@H](C)[C@@H](CN(C)S(=O)(=O)c2ccc(F)cc2)Oc2cc(C3=CCCC3)ccc2S1(=O)=O | 114% (active)
9 | CC(C)C#Cc1ccc2c(c1)O[C@H](CN(C)Cc1ccccn1)[C@H](C)CN([C@H](C)CO)S2(=O)=O | 57.8%
10 | O=C(C[C@H]1CC[C@@H]2[C@H](COC[C@@H](O)CN2Cc2cccc(-c3ccncc3)c2)O1)N1CCOCC1 | 65.1%
11 | O=C(Nc1ccc(Cl)cc1)N[C@@H]1CC[C@@H](CCNC(=O)c2ccccc2F)O[C@H]1CO | 169% (active)
12 | O=C(NC1CCC1)[C@H]1[C@H](CO)[C@H]2Cn3c(ccc(C4=CCCCC4)c3=O)[C@@H]1N2CC1CC1 | -4.56%
13 | O=C(c1cccnc1)N1C[C@H]2[C@@H](c3ccccc31)[C@H](CO)N2C(=O)C1CC1 | 32.1%
14 | Cc1noc(C)c1NC(=O)N(C)C[C@@H]1OCCCC[C@H](C)Oc2ccc(NS(=O)(=O)c3c(C)noc3C)cc2C(=O)N([C@@H](C)CO)C[C@@H]1C | -9.2%
15 | COc1ccc(NC(=O)N(C)C[C@H]2Oc3cc(-c4ccncc4)ccc3S(=O)(=O)N([C@@H](C)CO)C[C@H]2C)cc1 | 53.3%
16 | CC(=O)N1[C@@H](CO)[C@@H]2c3ccccc3N(S(=O)(=O)c3ccccc3)C[C@@H]21 | 17.9%
17 | Cn1cnc(CCNC(=O)C[C@H]2CC[C@@H]3[C@H](COC[C@@H](O)CN3C(=O)Nc3ccc(Cl)cc3)O2)c1 | 33%
18 | CC=Cc1ccc2n(c1=O)C[C@@H]1[C@@H](CO)[C@H](C(=O)N3CCc4ccccc4C3)N(C(=O)C3CCC3)[C@H]21 (mixture of isomers) | 39.9%
19 | CCCN(C)C[C@H]1Oc2cc(C#CC3CCCC3)ccc2S(=O)(=O)N([C@H](C)CO)C[C@@H]1C | 98.6% (active)
20 | C[C@H](CO)N1C[C@H](C)[C@@H](CN(C)C(=O)CCC(F)(F)F)OCCCC[C@H](C)Oc2ccc(NC(=O)C3CCCCC3)cc2C1=O | 39.7%
21 | Cc1noc(C)c1S(=O)(=O)Nc1ccc2c(c1)C(=O)N([C@@H](C)CO)C[C@@H](C)[C@H](CN(C)C(=O)Nc1cccc3ccccc13)OCCCC[C@H](C)O2 | 72.3%

Row | SMILES | inhibition
22 | C[C@@H]1CN([C@@H](C)CO)S(=O)(=O)c2ccc(/C=C/c3ccccc3)cc2O[C@H]1CN(C)Cc1ccccc1 | 107% (active)
23 | CO[C@@H]1CN(C)C(=O)c2ccc(NC(=O)Nc3c(C)noc3C)cc2OC[C@H](C)N(CC2CC2)C[C@H]1C | 91.1%
24 | CO[C@@H]1CN(C)C(=O)c2cc(NC(=O)C3CC3)ccc2OC[C@@H](C)N(C(=O)NC(C)C)C[C@@H]1C | 72%
25 | COc1ccccc1-c1ccc2n(c1=O)C[C@H]1[C@H](CO)[C@@H](C(=O)N[C@@H](C)c3ccccc3)[C@@H]2N1C | 18.4%
26 | COc1cccc(-c2ccc3c(c2)[C@@H]2[C@@H](CCN2C(=O)CN2CCOCC2)[C@H](CO)N3)c1 | 88.3%
27 | CC(=O)N1[C@H](CO)[C@@H](c2ccc(-c3ccccc3)cc2)[C@H]1CNC(=O)C1CC1 | -18%
28 | C[C@@H]1CCCCO[C@@H](CN(C)S(C)(=O)=O)[C@@H](C)CN([C@@H](C)CO)C(=O)c2cc(NS(=O)(=O)c3ccc(Cl)cc3)ccc2O1 | 46.7%
29 | CCC(=O)N1C[C@H](C)[C@H](OC)CN(C)C(=O)c2ccc(NC(=O)Nc3cccc(F)c3)cc2OC[C@@H]1C | 24.9%
30 | C[C@@H]1CN([C@@H](C)CO)S(=O)(=O)c2ccc(C#Cc3ccncc3)cc2O[C@@H]1CN(C)S(=O)(=O)c1ccccc1 | 11.5%
31 | C[C@@H]1CN([C@@H](C)CO)C(=O)c2cccc(NC(=O)c3cnccn3)c2O[C@H]1CN(C)Cc1ccc(C(=O)O)cc1 | -4.45%
32 | O=S(=O)(c1ccc(F)cc1)N1CCCCN2[C@H](C1)[C@H](c1ccc(C3=CCCCC3)cc1)[C@@H]2CO | 99.1% (active)
33 | C[C@H](CO)N1C[C@H](C)[C@H](CN(C)CC2CC2)OCCCC[C@H](C)Oc2ccc(NC(=O)c3ccncc3)cc2C1=O | 29.6%
34 | O=C(c1ccc(F)cc1)N1CCCCN2[C@@H](CO)[C@H](c3ccc(-c4ccccc4)cc3)[C@@H]2C1 | 61.8%
35 | C[C@H](O)C#Cc1ccc2c(c1)O[C@H](CN(C)Cc1cncnc1)[C@H](C)CN([C@@H](C)CO)S2(=O)=O | 36.8%
36 | O=C(CC1CC1)N1CC[C@@H]2[C@H](CO)Nc3ccc(-c4ccc(F)cc4)cc3[C@@H]21 | 89.6%
37 | Cc1ccccc1-c1ccc2c(c1)O[C@H](CN(C)C)[C@H](C)CN([C@@H](C)CO)S2(=O)=O | 15.2%
38 | C[C@@H]1CCCCO[C@H](CN(C)C(=O)NC2CCCCC2)[C@H](C)CN([C@@H](C)CO)C(=O)c2cc(NC(=O)Nc3ccc(F)cc3)ccc2O1 | 93.1%
39 | CS(=O)(=O)N1[C@H](C#N)[C@H](c2ccc(C#CC3CC3)cc2)[C@H]1CO | 93%
40 | C/C=C/c1ccc([C@@H]2[C@H](CO)N(C(C)=O)[C@H]2CN(CC)C(=O)CN(C)C)cc1 | 81.2%
41 | COc1cccc(S(=O)(=O)N2CCCCN3[C@H](CO)[C@H](c4ccc(-c5ccncc5)cc4)[C@H]3C2)c1 | 111% (active)
42 | C[C@H](CO)N1C[C@H](C)[C@H](CN(C)S(C)(=O)=O)Oc2ncc(C3=CCCCC3)cc2C1=O | 47.7%

Row | SMILES | inhibition
43 | COc1cccc(NC(=O)Nc2ccc3c(c2)C(=O)N(C)[C@@H]2CC[C@@H](CC(=O)NCCc4ccccc4)O[C@H]2CO3)c1 | 52.2%
44 | C[C@@H]1CCCCO[C@@H](CN(C)C(=O)NC2CCCCC2)[C@H](C)CN([C@@H](C)CO)C(=O)c2cc(NC(=O)Nc3ccc(F)cc3)ccc2O1 | 54.3%
45 | COc1ccc(NC(=O)Nc2ccc3c(c2)C(=O)N([C@H](C)CO)C[C@H](C)[C@@H](CN(C)C(=O)Nc2ccc(OC)cc2)OCCCC[C@H](C)O3)cc1 | -4.89%
46 | C[C@@H](NC(=O)C[C@@H]1CC[C@H]2[C@@H](COC[C@@H](O)CN2C(=O)Nc2cccc(F)c2)O1)c1ccccc1 | 33.4%
47 | C[C@@H]1CN([C@@H](C)CO)C(=O)c2cc(NC(=O)Nc3ccc4c(c3)OCO4)ccc2O[C@@H]1CN(C)Cc1ccc(Oc2ccccc2)cc1 | 100% (active)
48 | Cc1ccc(S(=O)(=O)Nc2ccc3c(c2)C(=O)N(C)[C@@H]2CC[C@@H](CC(=O)O)O[C@H]2CO3)cc1 | 33.9%
49 | COc1cccc(S(=O)(=O)N2C[C@@H](O)COC[C@H]3O[C@H](CC(=O)N4CCCCC4)CC[C@@H]32)c1 | 25.3%
50 | C[C@@H](O)C#Cc1ccc([C@H]2[C@@H](CO)N3CCCCN(CC4CC4)C[C@@H]23)cc1 | 29.6%
51 | CC=Cc1ccc2n(c1=O)C[C@@H]1[C@@H](CO)[C@H](C(=O)NCC(F)(F)F)N(CCc3ccccc3)[C@H]21 (mixture of isomers) | 47.7%
52 | O=C(Cc1ccccn1)NCC[C@H]1CC[C@H](NC(=O)Nc2ccc(F)cc2)[C@@H](CO)O1 | 10.8%
53 | C[C@@H]1CCCCO[C@@H](CN(C)C(=O)Nc2ccc(F)cc2)[C@H](C)CN([C@H](C)CO)C(=O)c2cc(NC(=O)Nc3cccc4ccccc34)ccc2O1 | 108% (active)
54 | CC(C)C#Cc1ccc([C@H]2[C@H](CO)N3CCCCN(C(=O)c4ccc(F)cc4)C[C@@H]23)cc1 | 80.8%
55 | CO[C@@H]1CN(C)C(=O)c2ccc(NC(=O)Nc3ccccc3)cc2OC[C@@H](C)N(C(=O)CN(C)C)C[C@H]1C | -44.4%
56 | CC(C)NC(=O)Nc1ccc2c(c1)C(=O)N([C@@H](C)CO)C[C@H](C)[C@H](CN(C)C(=O)Nc1ccc(F)cc1)OCCCC[C@@H](C)O2 | 10.6%
57 | COCC(=O)N(C)C[C@@H]1Oc2ncc(C#Cc3ccccc3OC)cc2C(=O)N([C@@H](C)CO)C[C@H]1C | 113% (active)
58 | C[C@@H]1CN([C@H](C)CO)S(=O)(=O)c2ccc(C3=CCCC3)cc2O[C@H]1CN(C)Cc1ccccc1F | 118% (active)
59 | COCC(=O)N1C[C@@H]2[C@H](c3ccccc31)[C@@H](CO)N2C(=O)C1CC1 | 65.2%
60 | Cc1ccc(S(=O)(=O)N2C[C@H](O)COC[C@H]3O[C@H](CC(=O)N[C@H]4CCN(Cc5ccccc5)C4)CC[C@@H]32)cc1 | -33.7%
61 | C[C@@H]1CCCCO[C@H](CN(C)S(=O)(=O)c2ccccc2)[C@@H](C)CN([C@@H](C)CO)C(=O)c2cc(NS(=O)(=O)c3ccccc3)ccc2O1 | 78.8%
